Assay results taken from PubChem BioAssay (Tox21).
Results filed as inconclusive are left out. Calls of active or inactive are those of the source. Unless noted, the call rests on the fitted dose curve; in most records, active means well fitted curve in the direction sought with a large enough effect in the repeat runs; inconclusive means weak or mixed curves; inactive means no such curve, though single readings can be large; an effect the other way counts as inactive or inconclusive.

Experiments:
[1] = Caspase-3/7 induction in HepG2 cells by small molecules, qHTS assay (AID 1346978); further: nearly all actives have a fitted effect of over 15% in size; further: potency means the concentration at half of the fitted maximal effect
Method in brief: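 Wild-type HepG2 cells, 2,000/well, settled 5 hr at 37 C and 5% CO2, then compound-treated for 17 hr; caspase-3/7 activity read by luminescent Caspase-Glo 3/7 after 30 min at room temperature.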

[2] = Caspase-3/7 induction in CHO-K1 cells by small molecules, qHTS cell viability counter screen (AID 1346979); further: nearly all actives have a fitted effect of over 35% in size; further: potency means the concentration at half of the fitted maximal effect
Method in brief: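 Wild-type CHO-K1 cells (1,500/well) treated with compound after 5 h plating; after 16 h at 37C, viability read as CellTiter-Fluor fluorescence following 1 h reagent incubation, in the same wells as the caspase read.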

[3] = Caspase-3/7 induction in CHO-K1 cells by small molecules, qHTS assay (AID 1346980); further: nearly all actives have a fitted effect of over 15% in size; further: potency means the concentration at half of the fitted maximal effect
Method in brief: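 Wild-type CHO-K1 cells exposed to compounds for 17hr at 37 C, 5% CO2. Caspase-3/7 activity then measured by Caspase-Glo 3/7 luminescence after 30min at room temperature.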

[4] = Caspase-3/7 induction in HepG2 cells by small molecules, qHTS cell viability counter screen (AID 1346981); further: nearly all actives have a fitted effect of over 30% in size; further: potency means the concentration at half of the fitted maximal effect
Method in brief: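 Wild-type HepG2 cells (2,000/well) were allowed to settle for 5 hr at 37 C, 5% CO2, then dosed with compounds in DMSO by pin transfer. After 16 hr at 37 C, CellTiter-Fluor was added and fluorescence read 1 hr later.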

[5] = biological target: Nuclear receptor subfamily 1 group I member 2 (Homo sapiens) (UniProt O75469); test: Human pregnane X receptor (PXR) small molecule agonists, qHTS assay (AID 1346982); further: nearly all actives have a fitted effect of over 35% in size; further: potency means the concentration at half of the fitted maximal effect
Sequence of Nuclear receptor subfamily 1 group I member 2 (Homo sapiens) (O75469 whole entry, looked up): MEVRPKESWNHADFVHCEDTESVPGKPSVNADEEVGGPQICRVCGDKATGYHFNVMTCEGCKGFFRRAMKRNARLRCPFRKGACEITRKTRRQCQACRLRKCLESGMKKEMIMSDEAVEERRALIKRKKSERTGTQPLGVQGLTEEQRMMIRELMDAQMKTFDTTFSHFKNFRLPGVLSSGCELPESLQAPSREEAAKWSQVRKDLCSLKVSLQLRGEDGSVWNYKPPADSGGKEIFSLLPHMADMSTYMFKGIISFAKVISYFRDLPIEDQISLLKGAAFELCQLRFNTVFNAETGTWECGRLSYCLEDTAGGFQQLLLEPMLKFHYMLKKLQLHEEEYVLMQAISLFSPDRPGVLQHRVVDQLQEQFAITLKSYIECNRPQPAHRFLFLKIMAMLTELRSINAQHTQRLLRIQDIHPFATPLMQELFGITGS
Method in brief: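 PXR-Luc HepG2 cells (CYP3A4 promoter-driven luciferase) were seeded in medium with 5% charcoal-stripped FBS, left 5 hr at 37 C, then exposed to compounds in DMSO for 24 hr. Luminescence was read after ONE-Glo addition.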

[6] = biological target: Acetylcholinesterase (Homo sapiens) (UniProt P22303); test: Acetylcholinesterase (AChE) small molecule antagonists: colormetric cell-based qHTS assay (AID 1347395; calls by dose curve; further: nearly all actives have a fitted effect of over 30% in size)
Sequence of Acetylcholinesterase (Homo sapiens) (P22303 whole entry, looked up): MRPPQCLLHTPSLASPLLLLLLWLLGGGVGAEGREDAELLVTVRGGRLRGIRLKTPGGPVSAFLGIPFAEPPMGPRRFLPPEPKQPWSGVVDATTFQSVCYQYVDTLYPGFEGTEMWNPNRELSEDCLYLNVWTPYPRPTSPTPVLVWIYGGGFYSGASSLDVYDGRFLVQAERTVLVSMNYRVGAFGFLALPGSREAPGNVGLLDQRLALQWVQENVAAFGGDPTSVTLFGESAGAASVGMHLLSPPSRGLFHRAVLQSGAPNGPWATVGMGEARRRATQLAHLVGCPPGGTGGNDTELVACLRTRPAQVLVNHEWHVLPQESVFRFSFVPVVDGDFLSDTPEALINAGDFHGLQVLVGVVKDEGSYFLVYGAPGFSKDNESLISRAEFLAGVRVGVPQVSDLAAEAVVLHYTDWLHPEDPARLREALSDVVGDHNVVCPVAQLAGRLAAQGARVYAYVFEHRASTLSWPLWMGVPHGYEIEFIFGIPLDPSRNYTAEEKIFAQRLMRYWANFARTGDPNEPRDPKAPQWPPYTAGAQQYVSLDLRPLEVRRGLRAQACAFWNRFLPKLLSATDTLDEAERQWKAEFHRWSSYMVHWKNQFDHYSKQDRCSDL
Method in brief: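 SH-SY5Y cells attached overnight, exposed to compound 30 min at 37 C, then given DTNB/acetylthiocholine; after 90 min at 37 C, colorimetric thiocholine read gives cellular AChE activity.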

[7] = biological target: Acetylcholinesterase (Homo sapiens) (UniProt P22303); test: Acetylcholinesterase (AChE) small molecule antagonists: enzyme-based qHTS assay (AID 1347397; calls by dose curve; further: nearly all actives have a fitted effect of over 55% in size); conditions: Potency: AChE enzyme activity inhibition
Method in brief: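 Recombinant human AChE (50 mU/mL) preincubated with compound 30 min at room temperature; acetylthiocholine plus DTNB then added, and thiocholine formation read colorimetrically after 10 min at room temperature. DMSO served as vehicle control.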

[8] = biological target: Acetylcholinesterase (Homo sapiens) (UniProt P22303); test: Acetylcholinesterase (AChE) small molecule antagonists: fluorescence cell-based qHTS assay (AID 1347398; calls by dose curve; further: nearly all actives have a fitted effect of over 50% in size); conditions: Potency: AChE activity
Method in brief: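 SH-SY5Y cells (2000/well), attached overnight, incubated with compound 30 min at 37 C. Acetylthiocholine plus Thiolite Green then added for 40 min at room temperature. Thiocholine fluorescence (Ex/Em 490/520 nm) reports cellular AChE activity.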

[9] = biological target: Acetylcholinesterase (Homo sapiens) (UniProt P22303); test: Acetylcholinesterase (AChE) small molecule antagonists: enzyme-based qHTS assay with human liver microsomes (AID 1347399; calls by dose curve; further: nearly all actives have a fitted effect of over 60% in size); conditions: Potency: qHTS inhibition
Method in brief: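 Recombinant human AChE (50 mU/mL in the enzyme mix) and human liver microsomes (0.25 mg/mL final) were preincubated with compound and NADPH (0.25 mg/mL final) for 30 min at 37 C. Acetylthiocholine/DTNB was then added; thiocholine was read colorimetrically after 10 min at room temperature.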

[10] = biological target: Cytochrome P450 2D6 (Homo sapiens) (UniProt P10635); test: Cytochrome P450 Family 2 Subfamily D Member 6 (CYP2D6) small molecule antagonists: luciferase reporter qHTS assay (AID 1671196); further: series mostly up to about 120 µM; nearly all actives have a fitted effect of over 50% in size
Sequence of Cytochrome P450 2D6 (Homo sapiens) (P10635 whole entry, looked up): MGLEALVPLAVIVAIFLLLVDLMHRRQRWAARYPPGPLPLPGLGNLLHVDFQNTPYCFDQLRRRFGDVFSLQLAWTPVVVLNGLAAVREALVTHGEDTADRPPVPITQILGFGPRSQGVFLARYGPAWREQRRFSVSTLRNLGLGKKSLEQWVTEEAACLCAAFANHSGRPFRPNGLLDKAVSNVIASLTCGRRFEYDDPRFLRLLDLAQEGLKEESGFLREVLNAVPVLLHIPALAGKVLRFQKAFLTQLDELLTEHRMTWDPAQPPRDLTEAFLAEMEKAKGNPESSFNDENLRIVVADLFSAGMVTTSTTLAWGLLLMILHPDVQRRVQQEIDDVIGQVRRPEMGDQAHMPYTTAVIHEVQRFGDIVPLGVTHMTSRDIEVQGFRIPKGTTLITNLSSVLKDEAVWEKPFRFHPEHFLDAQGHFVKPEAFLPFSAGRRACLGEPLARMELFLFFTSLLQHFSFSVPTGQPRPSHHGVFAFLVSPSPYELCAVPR
Method in brief: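 CYP2D6 enzyme–substrate mix was held with compound for 10 min at room temperature, then NADPH regeneration solution was added and the reaction ran 1 h at room temperature. Luciferin product was detected by luminescence after 20 min with detection reagent.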

[11] = biological target: Cytochrome P450 2C19 (Homo sapiens) (UniProt P33261); test: Cytochrome P450 Family 2 Subfamily C Member 19 (CYP2C19) small molecule antagonists: luciferase reporter qHTS assay (AID 1671197); further: nearly all actives have a fitted effect of over 65% in size; further: potency means the concentration at half of the fitted maximal effect
Sequence of Cytochrome P450 2C19 (Homo sapiens) (P33261 whole entry, looked up): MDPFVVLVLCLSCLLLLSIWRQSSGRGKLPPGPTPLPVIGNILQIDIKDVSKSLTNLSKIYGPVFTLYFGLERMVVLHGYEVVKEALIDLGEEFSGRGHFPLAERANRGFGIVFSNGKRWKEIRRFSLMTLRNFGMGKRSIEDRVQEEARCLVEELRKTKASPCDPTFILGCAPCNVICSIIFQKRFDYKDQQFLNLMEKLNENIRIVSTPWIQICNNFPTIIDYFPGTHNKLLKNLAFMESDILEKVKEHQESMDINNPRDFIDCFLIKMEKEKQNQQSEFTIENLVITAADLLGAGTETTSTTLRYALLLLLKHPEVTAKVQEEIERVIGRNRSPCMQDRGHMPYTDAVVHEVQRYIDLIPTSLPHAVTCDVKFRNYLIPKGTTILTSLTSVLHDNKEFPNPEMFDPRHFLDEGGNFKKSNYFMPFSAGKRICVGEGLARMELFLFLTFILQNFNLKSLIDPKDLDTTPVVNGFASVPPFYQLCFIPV
Method in brief: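 Relative luminescence units recorded 20 min after the detection reagent stopped a 1 h, 37C CYP2C19 reaction on proluciferin substrate, which was started by NADPH regeneration following 10 min room-temperature compound preincubation; ketoconazole positive control.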

[12] = biological target: Voltage-gated inwardly rectifying potassium channel KCNH2 (Homo sapiens) (UniProt Q12809); test: Human Ether-a-go-go-Related Gene (hERG) channel small molecule antagonists: fluorescence cell-based qHTS assay (AID 1671200);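 further: hERG-expressing U2OS cells given a thallium stimulus after FluxOR II dye loading; series mostly up to about 77 µM; nearly all actives have a fitted effect of over 50% in size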
Sequence of Voltage-gated inwardly rectifying potassium channel KCNH2 (Homo sapiens) (Q12809 whole entry, looked up): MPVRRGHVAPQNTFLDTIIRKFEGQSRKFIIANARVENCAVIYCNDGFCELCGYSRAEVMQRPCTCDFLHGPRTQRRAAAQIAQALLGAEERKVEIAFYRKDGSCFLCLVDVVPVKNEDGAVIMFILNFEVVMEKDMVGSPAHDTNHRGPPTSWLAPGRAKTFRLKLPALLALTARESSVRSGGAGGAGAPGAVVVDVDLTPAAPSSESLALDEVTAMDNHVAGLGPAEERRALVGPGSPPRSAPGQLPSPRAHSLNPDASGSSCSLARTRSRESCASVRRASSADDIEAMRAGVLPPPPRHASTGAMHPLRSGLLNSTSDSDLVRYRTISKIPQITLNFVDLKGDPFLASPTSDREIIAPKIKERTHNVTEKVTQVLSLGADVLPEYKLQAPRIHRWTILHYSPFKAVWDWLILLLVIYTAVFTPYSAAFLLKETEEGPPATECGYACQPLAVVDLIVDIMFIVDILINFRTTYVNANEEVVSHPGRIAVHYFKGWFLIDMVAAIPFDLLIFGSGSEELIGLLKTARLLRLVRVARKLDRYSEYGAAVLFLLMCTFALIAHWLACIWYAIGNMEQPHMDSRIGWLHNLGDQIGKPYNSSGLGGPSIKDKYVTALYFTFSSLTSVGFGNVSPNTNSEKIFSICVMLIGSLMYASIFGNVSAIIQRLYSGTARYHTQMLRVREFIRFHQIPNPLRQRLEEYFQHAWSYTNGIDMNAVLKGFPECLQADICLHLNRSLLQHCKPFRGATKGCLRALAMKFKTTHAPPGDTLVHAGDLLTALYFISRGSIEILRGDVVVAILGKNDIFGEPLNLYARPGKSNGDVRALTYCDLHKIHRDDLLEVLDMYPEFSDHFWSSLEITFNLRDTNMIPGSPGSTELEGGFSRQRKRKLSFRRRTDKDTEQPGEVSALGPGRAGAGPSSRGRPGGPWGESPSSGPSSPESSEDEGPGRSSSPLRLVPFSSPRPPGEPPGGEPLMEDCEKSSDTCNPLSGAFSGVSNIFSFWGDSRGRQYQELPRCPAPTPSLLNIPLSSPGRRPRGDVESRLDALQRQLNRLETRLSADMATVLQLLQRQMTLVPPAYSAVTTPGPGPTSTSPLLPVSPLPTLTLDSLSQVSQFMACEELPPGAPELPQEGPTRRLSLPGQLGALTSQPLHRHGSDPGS
Method in brief: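 hERG-U2OS cells plated overnight at 37 C, loaded with FluxOR II dye 1 h at RT in dark; after 10 min, thallium stimulus added. Fluorescence (480/540 nm) read kinetically for 2 min at 1 s intervals.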

[13] = biological target: Nuclear receptor subfamily 1 group I member 2 (Homo sapiens) (UniProt O75469); test: Human pregnane X receptor (PXR) activation by small molecules, qHTS assay (AID 1346985); further: nearly all actives have a fitted effect of over 40% in size
Method in brief: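 DPX-2 cells (HepG2 co-transfected with a PXR response element and a CYP3A4-promoter luciferase construct) were seeded at 2,000 per well, rested 5 hr at 37C, then exposed to DMSO-dissolved compounds for 24 hr. Activation was read as luciferase luminescence.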

[14] = biological target: Cytochrome P450 2C9 (Homo sapiens) (UniProt P11712); test: Cytochrome P450 Family 2 Subfamily C Member 9 (CYP2C9) small molecule antagonists: luciferase reporter qHTS assay (AID 1671198); further: nearly all actives have a fitted effect of over 50% in size; further: potency means the concentration at half of the fitted maximal effect
Sequence of Cytochrome P450 2C9 (Homo sapiens) (P11712 whole entry, looked up): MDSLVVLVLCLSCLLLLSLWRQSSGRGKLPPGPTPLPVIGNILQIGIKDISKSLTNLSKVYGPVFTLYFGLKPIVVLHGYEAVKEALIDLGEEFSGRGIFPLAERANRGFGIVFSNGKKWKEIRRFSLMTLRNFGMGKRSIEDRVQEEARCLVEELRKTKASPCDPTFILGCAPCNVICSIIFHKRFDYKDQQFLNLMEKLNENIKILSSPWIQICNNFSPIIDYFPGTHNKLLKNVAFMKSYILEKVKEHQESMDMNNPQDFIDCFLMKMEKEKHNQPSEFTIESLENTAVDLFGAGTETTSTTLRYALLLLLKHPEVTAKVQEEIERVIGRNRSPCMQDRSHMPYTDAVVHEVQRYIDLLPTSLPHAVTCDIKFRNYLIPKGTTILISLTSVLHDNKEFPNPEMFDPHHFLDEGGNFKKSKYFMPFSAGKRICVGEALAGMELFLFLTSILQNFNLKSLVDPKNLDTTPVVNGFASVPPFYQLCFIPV
Method in brief: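 P450-Glo proluciferin substrate with CYP2C9 enzyme; 10 min RT preincubation, then NADPH regeneration 1 h at 37C; luciferin detection reagent 20 min RT, luminescence in relative luminescence units.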

[15] = biological target: Cytochrome P450 3A4 (Homo sapiens) (UniProt P08684); test: Cytochrome P450 Family 3 Subfamily A Member 4 (CYP3A4) small molecule antagonists: luciferase reporter qHTS assay (AID 1671201); further: nearly all actives have a fitted effect of over 50% in size; further: potency means the concentration at half of the fitted maximal effect
Sequence of Cytochrome P450 3A4 (Homo sapiens) (P08684 whole entry, looked up): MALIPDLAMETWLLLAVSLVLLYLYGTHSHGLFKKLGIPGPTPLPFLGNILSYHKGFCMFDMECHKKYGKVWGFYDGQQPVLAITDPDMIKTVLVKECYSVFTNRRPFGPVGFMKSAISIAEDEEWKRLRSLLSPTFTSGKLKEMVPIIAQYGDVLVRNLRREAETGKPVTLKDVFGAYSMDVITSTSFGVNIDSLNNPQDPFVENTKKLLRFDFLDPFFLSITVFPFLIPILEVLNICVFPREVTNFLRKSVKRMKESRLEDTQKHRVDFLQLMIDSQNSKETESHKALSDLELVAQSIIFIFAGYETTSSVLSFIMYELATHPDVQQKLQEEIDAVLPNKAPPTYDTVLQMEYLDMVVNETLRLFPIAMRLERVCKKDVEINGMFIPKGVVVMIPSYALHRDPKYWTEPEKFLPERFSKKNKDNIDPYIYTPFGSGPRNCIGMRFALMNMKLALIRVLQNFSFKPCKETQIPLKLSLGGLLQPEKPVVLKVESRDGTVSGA
Method in brief: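 P450-Glo CYP3A4 luminescent assay: compounds preincubated 10 min at room temperature with enzyme and proluciferin substrate, NADPH regeneration added, 1 h room-temperature reaction, stopped with luciferin detection reagent; luminescence read after 20 min. Ketoconazole positive control.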

[16] = biological target: Cytochrome P450 1A2 (Homo sapiens) (UniProt P05177); test: Cytochrome P450 Family 1 Subfamily A Member 2 (CYP1A2) small molecule antagonists: luciferase reporter qHTS assay (AID 1671199)
Sequence of Cytochrome P450 1A2 (Homo sapiens) (P05177 whole entry, looked up): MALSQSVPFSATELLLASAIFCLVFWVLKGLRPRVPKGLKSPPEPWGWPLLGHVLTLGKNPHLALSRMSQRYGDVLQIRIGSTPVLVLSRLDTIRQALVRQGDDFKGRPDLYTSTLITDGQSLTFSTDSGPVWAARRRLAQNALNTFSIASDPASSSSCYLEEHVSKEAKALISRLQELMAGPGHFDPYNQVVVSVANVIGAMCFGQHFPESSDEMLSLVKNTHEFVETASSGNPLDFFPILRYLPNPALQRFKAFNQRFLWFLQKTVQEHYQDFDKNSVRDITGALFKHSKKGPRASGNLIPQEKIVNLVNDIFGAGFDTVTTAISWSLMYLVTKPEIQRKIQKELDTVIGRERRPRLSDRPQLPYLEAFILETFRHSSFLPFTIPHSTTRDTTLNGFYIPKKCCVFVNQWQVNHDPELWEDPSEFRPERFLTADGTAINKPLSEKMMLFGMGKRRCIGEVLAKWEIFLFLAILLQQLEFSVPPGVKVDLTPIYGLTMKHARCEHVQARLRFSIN
Method in brief: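 Human CYP1A2 activity measured with a P450-Glo proluciferin substrate; compounds in DMSO preincubated 10 min at room temperature with enzyme-substrate mix, then NADPH regeneration system added for 1 h. Luciferin detection reagent, 20 min, luminescence read.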

Measured: Potency

N#CCc1ccc(Cl)cc1
active: [11] 39.9 µM
not listed: [13] | [14] | [15] | [16]
inactive: all other assays above

COc1cc(C=O)cc2c1[C@H](COC(N)=O)[C@]1(OC(C)=O)ON2C[C@H]2[C@@H]1N2C(C)=O
active: [1] 0.193 µM | [2] 61.1 µM | [3] 61.1 µM | [4] 2.73 µM
not listed: [13] | [14] | [15] | [16]
inactive: all other assays above

C[C@H]1O[C@@H](O[C@H]2[C@@H](O)C[C@H](O[C@H]3[C@@H](O)C[C@H](O[C@H]4CC[C@@]5(C)[C@H](CC[C@@H]6[C@@H]5CC[C@]5(C)[C@@H](C7=CC(=O)OC7)CC[C@]65O)C4)O[C@@H]3C)O[C@@H]2C)C[C@H](O)[C@@H]1O
not listed: [16]
inactive: all other assays above

CN(CCCC(=O)c1cccnc1)N=O
active: [15] 17.8 µM
not listed: [13] | [16]
inactive: all other assays above

CC(C)(C)OO
not listed: [13] | [14] | [16]
inactive: all other assays above

BrC(Br)C(Br)(Br)Br
active: [2] 48.9 µM | [11] 40.2 µM | [14] 31.9 µM | [16] 31.9 µM
not listed: [10] | [12] | [13]
inactive: all other assays above

CC(=O)Nc1ccc2c(c1)Cc1ccccc1-2
active: [5] 24.7 µM | [11] 18.1 µM | [14] 25.6 µM | [15] 64.3 µM
not listed: [10] | [13] | [16]
inactive: all other assays above

CSCCCN=C=S
active: [11] 71 µM
not listed: [10] | [12] | [13] | [14] | [16]
inactive: all other assays above
